Screens (PubChem)
Avidin bead fluor = compound fluoresces at 488/530 nm on avidin beads. compound fluorescence 488/530 nm, flow cytometry; hits give high values. fluorescence (KMESF) at 10 µM. hit rate 0.38% among 220,000. AID 1775; in the data active means fluorescence above about 47
RGS8-Gao = regulators of human RGS8-Galphao interaction | response (percent of control binding), % at 10 µM | AID 1423 | multiplexed bead flow cytometry, RGS8-Galphao binding; actives lie on both sides | hit rate 0.34% among 220,000 | P09471; in the data active means response below about 60% or above about 140%; inactive means in between;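 further: Galphao activated as the GDP aluminium fluoride complex binding bead-coupled RGS8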
RGS16-Gao HTS = RGS16-Galphao interaction regulator (human); O15492+P09471; bead-based flow cytometry RGS16-Galphao binding, fluorescence; actives lie on both sides; binding response (% of control), % at 10 µM; hit rate 0.38% among 220,000; AID 1441; call rule not given here;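 further: Galphao activated by GDP with aluminum fluoride before binding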
RGS4-Gao reg = modulates binding of RGS4 to human Galphao; P09471; Multiplexed bead flow cytometry; actives lie on both sides; binding response (% of control), % at 10 µM; hit rate 0.33% among 220,000; AID 1415; in the data active means binding response below about 49% or above about 150%; inactive means in between;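 further: fluorescent Galphao activated with aluminum fluoride binding bead-coupled RGS4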
RGS7-Gao = regulators of human RGS7-Galphao interaction; hit rate 0.35% among 220,000; Multiplexed bead flow cytometry, RGS7-Galphao binding; actives lie on both sides; binding response (% of control), % at 10 µM; P09471; in the data active means binding response below about 49% or above about 150%; inconclusive means no clear call, values can overlap the other calls; inactive means in between;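 further: fluorescent Galphao held in activated GDP-AlF4 state binding bead-coupled RGS7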
GSH fluor = GSH bead compound fluorescence profile. GSH beads flow cytometry, compound fluorescence 488/530 nm; hits give high values. fluorescence (KMESF) at 10 µM. hit rate 0.25% among 190,000; in the data active means fluorescence above about 89;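 further: glutathione beads carrying GST-tagged Bcl family fusion proteins plus one bare bead set; values are compound well signal with DMSO vehicle wells as background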
Starred values were filed as active, the others as inactive; ? = inconclusive; nt = no result given. The list is not random: actives were taken first. Their share in the collection is about 1.2%.

SMILES	Avidin bead fluor	RGS8-Gao	RGS16-Gao HTS	RGS4-Gao reg	RGS7-Gao	GSH fluor
O=C(O)C1C2C=CC(C2)C1C(=O)NCCc1cccc(Cl)c1 (configuration not stated)	48*	100	106	101	106	28
COc1ccc2nc(SCC(=O)Nc3ccccc3C)[nH]c2c1	64*	99	99	99	110	19
Cc1cc(C)c(C#N)c(SCC(=O)Nc2ccccc2C)n1	5	96	29	101	102	26
CC(C)CNC(=O)COC(=O)c1cc(Cl)cc(Cl)c1N	7	95	99	93	95	265*
COc1ccccc1NCCC(=O)OCC(=O)NCc1ccco1	5	103	107	96	90	9
O=C(O)C(Cc1cc2ccccc2[nH]1)N1C(=O)C2CC=C(Cl)CC2C1=O (configuration not stated)	7	97	104	99	97	117*
O=[N+]([O-])c1ccc(/C=N/Nc2nc(N3CCOCC3)nc(N3CCOCC3)n2)cc1	10	101	105	102	99	24
CCOC(=O)NC(CC(=O)O)c1ccc(OC)c(OC)c1 (configuration not stated)	8	102	104	106	102	259*
CCN(Cc1ccccc1)C(c1ccncc1)c1nnnn1C(C)(C)C (configuration not stated)	49*	100	103	102	105	27
CCOc1ccccc1N1CCN(C(=S)NCc2ccc(Cl)cc2)CC1	8	97	98	95	?	16
CC1N(O)C(C)(C)C(c2ccccc2)=[N+]1[O-] (configuration not stated)	3	81	77	82	84	103*
COC(=O)CSc1cc(C(=O)c2nccn2C)c2ccccc2n1	8	102	108	106	104	271*
CCCS(=O)(=O)NCCc1cc2ccc(C)cc2[nH]c1=O	5	99	98	96	102	88*
CCOC(=O)C1=C(Cc2ccc(C)cc2)C(=O)c2ccccc2C1=O	3	69	58	87	79	226*
CCCc1nccn1S(=O)(=O)c1cc(OC)ccc1OC	8	101	102	101	99	249*
C/C(N)=C(/C#N)C(=O)COC(=O)CNS(=O)(=O)c1ccc(F)c(F)c1F	11	100	102	99	?	17
Cc1ccc(C2C(C#N)=C(N)OC3=C2C(=O)CC(C)(C)C3)s1 (configuration not stated)	11	99	96	101	?	nt
CC(C)N(c1ccccc1)c1ccc(NC(=O)C2CCCO2)cc1 (configuration not stated)	7	103	95	97	99	266*
O=S(=O)(CCc1ccccc1)/N=C/c1cccs1	51*	98	124	118	118	17
CCCC(c1nnnn1Cc1cccs1)N1CCN(C2CCCC2)CC1 (configuration not stated)	117*	98	101	104	150	19
COc1ccc(NC(=O)Cn2cnc3ccccc3c2=O)cc1OC	6	88	113	101	94	17
CCCNC(=O)N1CCCC(C(N)=O)C1 (configuration not stated)	26	101	105	93	100	8
O=C(Nc1ccccc1N1CCCCC1)c1cccs1	14	102	106	108	108	34
O=C(COC(=O)C12CC3CC(CC(Br)(C3)C1)C2)Nc1cccnc1Cl	11	99	98	100	105	26
Cc1cc2c(nc1C)CCCN2C[C@@H](C)O/N=C1/[C@H]2CCn3c(=O)n(-c4ccccc4)c(=O)n3[C@H]2[C@H](O)[C@@H]2O[C@H]12	12	104	104	105	104	18
SMILES	Avidin bead fluor	RGS8-Gao	RGS16-Gao HTS	RGS4-Gao reg	RGS7-Gao	GSH fluor
O=C(CNC(=O)/C(=C\c1ccccc1)NC(=O)c1ccc(Br)cc1)OCc1ccccc1	11	99	94	98	96	24
Cn1ncc(Br)c1N1C(=O)CCC1=O	7	99	97	97	?	nt
CC1CCc2c(sc(NC(=O)c3ccccc3C(=O)O)c2C#N)C1 (configuration not stated)	64*	100	96	88	128	41
Nc1nc(-c2ccc3c(c2)CCCC3)cs1	7	105	102	101	99	263*
CCCCN1C(=O)/C(=C/C=C2\Oc3ccccc3N2CC)SC1=S	12	103	107	102	108	16
CCNC(=S)N(Cc1ccc2c(c1)OCO2)C1CC(=O)N(c2ccc(OC)cc2)C1=O (configuration not stated)	5	71	32	85	82	19
CC(C)Cn1cnc2c(c(-c3ccccc3)c(-c3ccccc3)n2Cc2ccco2)c1=N	8	102	106	106	102	251*
CC(=O)NCC1(O)CCCC(C)C1 (configuration not stated)	8	100	103	101	?	nt
C/C(O)=c1/ccc2cccc3nc(C)nc1c23	48*	96	99	99	104	17
CCc1nnc(NC(=O)CN2CCN(c3nc(-c4ccccc4)cs3)CC2)s1	47*	103	100	103	110	19
CCOc1cc2oc(=O)c3c(c2cc1Cl)CCC3	74*	104	115	107	148	29
COc1ccc(-c2cc(C(F)(F)F)nc(-n3ccnc3)n2)cc1	9	98	101	99	107	26
O=C(C1CCOCC1)N1CCC(CO)(CCc2ccccc2)CC1	3	99	100	100	102	11
Cc1nnc(SCC(=O)N2CCCCC2)n1CC1CCCO1 (configuration not stated)	4	106	112	105	101	94*
Cc1ccc(OCCC(=O)OCC(=O)Nc2ccc(Cl)cn2)cc1	7	98	96	98	95	272*
Clc1cccc(Cl)c1-c1noc(CN2CCOCC2)n1	9	94	96	98	?	nt
COc1cc(CN(C(=S)NCC(=O)NC2CC2)C2CCCC2)cc(OC)c1OC	3	105	109	102	103	6
COC(CNC(=O)c1c[nH]c2ccc(S(=O)(=O)N3CCC4(CC3)OCCO4)cc2c1=O)OC	3	90	70	95	96	26
COC(=O)Nc1ccc2c(c1)OCO2	4	95	92	84	87	100*
CSc1ccccc1NC(=O)Cn1nc([N+](=O)[O-])cc1C	13	97	95	100	?	11
CC12c3ccccc3C(c3ccccc31)C1C(=O)N(c3cccnc3)C(=O)C12 (configuration not stated)	16	103	102	104	102	16
